HCMV inh: blocks human cytomegalovirus replication. HFF cells, HCMV-luciferase reporter, 72 h; active compounds read low. activity change, negative = inhibition, % at 57.5 µM. 4.5% of 410,000 active; in the data active means activity change below about -60%; inconclusive means no clear call, values can overlap the other calls; inactive means above about -39%; further: on the % scale 0 is the no-effect control and ±100 the full control effect
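Steps: HFFs plated, 16 h 37C; compounds added; HCMV-luciferase added to MOI 1 PFU/cell; 72 h 37C; OneGlo reagent, 5 min room temperature; luminescence read, normalized to controls.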
Pf growth 48h: inhibits P. falciparum growth in the first generation, 48 h; P. falciparum luciferase growth in erythrocytes, 48 h; Potency, µM (titrated, usually from 28.7 µM), inactives show top-dose activity change, negative = inhibition, hits mostly inhibitors; 5.9% of 310,000 active; AID 504832; further: potency means the concentration at half of the fitted maximal effect; on the % scale 0 is the no-effect control and ±100 the full control effect
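First compound was added to culture medium, then infected red cells at 0.1% parasitemia and 2% hematocrit (final). After incubation at 37 C under 5% CO2, luciferase detection reagent was dispensed and light output recorded.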
Shiga toxin inh: inhibitors of Shiga toxin in Vero cells; 9.2% of 290,000 active; Vero cells, Shiga toxin protein synthesis inhibition reporter; AID 2315; inhibition, % at 38.7 µM; in the data active means inhibition mostly above about 28%, no sharp cut-off; inactive means mostly below about 43%; further: 0% is about no effect
Cycloheximide cs: counter-screen hit for Shiga toxin inhibitors, cycloheximide. cell reporter, cycloheximide protein synthesis inhibition counterscreen. max response, %. 12% of 300,000 active. AID 2314; in the data active means max response mostly above about 13%, no sharp cut-off; inactive means mostly below about 14%; further: read at 38.3 µM for the half of the compounds with a filed dose; 0% is about no effect
Pf growth 96h: P. falciparum growth inhibition at 96 hour, primary screen for plastid delayed-death inhibitors; P. falciparum luciferase reporter growth, 96 h; Potency, µM (highest dose often 28.7 µM), without a hit: at the highest dose activity change, negative = inhibition, actives largely listed as inhibitors; 6.9% of 320,000 active; AID 504834; further: potency means the concentration at half of the fitted maximal effect; on the % scale 0 is the no-effect control and ±100 the full control effect
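Compounds incubated with erythrocytes infected by luciferase-expressing P. falciparum (2% hematocrit, 0.05% parasitemia final) for 96 hours, 37 C in 5% CO2. Growth inhibition scored as decreased luciferase luminescence.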
HCV inh: inhibitors of hepatitis C virus infection | Huh7.5.1 HCVcc-Cre infection, luciferase reporter, 44 h | Potency, µM (titrated, usually from 41.8 µM), for inactives: at the top dose activity change, negative = inhibition, most hits filed as inhibitors | 3.4% of 340,000 active; further: potency means the concentration at half of the fitted maximal effect; on the % scale 0 is the no-effect control and ±100 the full control effect
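Antiviral activity was scored by luciferase reporter output from cells infected with HCVcc-Cre (~0.5 moi) in presence of compound, 44 h infection period, cells seeded 1,000/well 4 h prior.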
The depositor's hits bear a star; i = inactive; ? = inconclusive; / = no result shown; + = active, no number. Compounds with a hit are over-represented: about 21% of the library has one in this group of screens. Unless noted, the call rests on the fitted dose curve; in most records, active means well fitted inhibition curve with a large enough effect; inconclusive means small, poorly fitted or top-dose-only effect, or another doubt; inactive means no such curve, though single readings can be large or run the other way.

SMILES | HCMV inh | Pf growth 48h | Shiga toxin inh | Cycloheximide cs | Pf growth 96h | HCV inh
CCN1/C(=C\C=C2\C(=O)N(C)C(=S)N2C)Sc2ccccc21 | -17 | 17% | 63* | 28* | ? | -4%
COc1ccc(NC(=O)C(c2ccc(Cl)cc2)C(C)C)cn1 (stereo not given) | / | 1.5µM* | -8 | 7 | ? | -16%
COc1ccc(C(C(=O)NC(C)(C)C)N(C(=O)CCC(=O)Nc2cc(C)on2)c2ccccc2F)cc1 (stereo not given) | 8 | ? | -5 | -2 | 14% | 8%
O=C(COc1ccccc1)NC1CCN(Cc2ccccc2)CC1 | 26 | ? | -4 | 0 | 12% | 7%
COc1cccc(NC(=O)CSc2ncc(S(=O)(=O)c3ccc(C)c(C)c3)c(=O)[nH]2)c1 | 2 | / | / | / | / | /
COc1ccccc1CNC(=O)c1ccc(CNc2c(N3CCCC3)c(=O)c2=O)cc1 | 3 | ? | -10 | -6 | 4.7µM* | -16%
Cc1ccc(CNC2=NCCS2)cc1 | 36 | ? | 81 | 17* | 3.3µM* | -8%
COc1cc2cc(CN(Cc3cccnc3)C(=O)NCc3ccccc3)c(=O)[nH]c2cc1OC | 36 | 9.3µM* | 31 | -3 | ? | 11%
Cc1ccccc1OCC(=O)N1CCCCCCC1 | 7 | -3% | 28 | 2 | ? | 28%
CCNC(=S)Nc1ccc(OCC)cc1 | ? | 1% | 17 | -1 | 60% | 5%
COc1ccc(C2=NN(C)C(=NCc3ccccc3)SC2)cc1 | -13 | 51% | 38* | 14 | 86% | 7.9µM*
Cc1cc(NC(=O)C(C)C)n(-c2nc3ccccc3s2)n1 | 169 | 48% | 69* | 31* | 63% | ?
COCCCNC(=O)CSc1nc(-c2ccc(OC)cc2)[nH]c1-c1ccc(OC)cc1 | -112* | / | / | / | / | /
COC(=O)c1ccc(C(=O)Nc2ccc(-c3nc4cc(NC(=O)c5ccc(C(=O)OC)cc5)ccc4o3)cc2)cc1 | -3 | / | / | / | / | /
Nc1ccc(-c2nc3ccccc3o2)cc1 | 151 | 42% | 91* | 57* | -5% | -23%
COC(=O)c1cc(OCC(=O)Nc2ccc3c(c2)CCC3)cc(C(=O)OC)c1 | -6 | / | / | / | / | ?
COc1ccccc1CSc1nc2c(c(=O)n(C)c(=O)n2C)n1C | -24 | 12% | -8 | -1 | -14% | -5%
Cc1nc(C)c(-c2csc(Nc3ccccn3)n2)s1 | -20 | 247% | 112* | 49* | -9% | 8.9µM*
COc1ccc2c(CC(=O)Nc3ccc4nc(N5CCOCC5)sc4c3)coc2c1 | -6 | / | / | / | / | /
CC(=O)Nc1ccccc1C(=O)OCC(=O)c1ccccc1Cl | 6 | 59% | 53* | 24* | 107% | 0%
Cc1cccc(NC(=O)Nc2ccc(Cl)c(Cl)c2)n1 | -10 | 210% | 72* | 27* | -21% | -25%
CCOc1ccccc1N(CC(=O)Nc1ccccc1C(=O)N1CCOCC1)S(C)(=O)=O | ? | 3% | 21 | -1 | 10µM* | -10%
CCOc1ccccc1NC(=O)Cn1c(=O)n(Cc2ccccc2)c(=O)c2c(C)c(C)sc21 | -27 | / | / | / | / | /
CC(C)(C)c1ccc(C(=O)CC(=O)c2cc(Cl)ccc2O)cc1 | -83* | 4.7µM* | 53 | 12 | / | 11µM*
CCO[C@H]1OC(C(=O)O)=C[C@@H](c2ccccc2)[C@@H]1CCCO | 10 | / | / | / | / | 15%
SMILES | HCMV inh | Pf growth 48h | Shiga toxin inh | Cycloheximide cs | Pf growth 96h | HCV inh
C[C@H](CO)NC(=O)c1[nH]cnc1C(=O)Nc1ccc(CNC(=O)OC(C)(C)C)cc1 | -11 | / | / | / | / | /
C[n+]1ccn(CC(=O)c2ccc(Br)cc2)c1 | ? | 12µM* | 11 | 4 | 9.3µM* | 0%
CC(=O)c1cc(-c2ccccc2)n(CCC(=O)NCc2ccc(C)cc2)c1C | 0 | / | / | / | / | /
O=C(Nc1ccccc1)Nc1n[nH]c2nnc(-c3ccccc3)c(-c3ccccc3)c12 | 8 | ? | 2 | 1 | ? | 14µM*
COc1ccccc1CNS(=O)(=O)c1ccc(Br)s1 | ? | 28% | / | 11 | 5% | 1%
CC(NC(=O)c1cc2ccccc2oc1=O)c1ccc(O)cc1 (stereo not given) | 10 | 34% | 10 | 7 | ? | 5%
COc1ccc2oc(=O)c(C(=O)NC(C)c3ccccc3)cc2c1 (stereo not given) | -23 | ? | 54 | 18* | -7% | -29%
C=CCc1ccccc1OCC(O)CN1CCN(c2ccc(OC)cc2)CC1 (stereo not given) | -23 | 1% | -18 | 4 | 6.6µM* | ?
CCOC1=C2CN(S(=O)(=O)c3ccc(C)cc3)C(c3ccc(CC)cc3)CC2n2c(=O)n(-c3ccccc3)c(=O)n2C1 (stereo not given) | -23 | / | / | / | / | /
COCCNC(=O)CSc1nc(-c2ccc(C)cc2)[nH]c1-c1ccc(OC)cc1 | -10 | / | / | / | / | /
O=C(Nc1c[nH]c(=O)[nH]c1=O)c1cccc(F)c1 | 37 | 25% | -4 | -2 | 13% | 27%
O=C(NCCCn1ccnc1)C(=O)NCc1ccccc1 | -6 | -13% | 2 | -2 | -18% | 0%
CCC1(OC(=O)CN)C(=O)OCc2c1cc1n(c2=O)Cc2cc3ccccc3nc2-1 (stereo not given) | / | 1.7µM* | 4 | 1 | 0.93µM* | ?
Cc1ccc(C)c(OCCCCn2cnc3ccccc3c2=O)c1 | 89 | -5% | 8 | -2 | 2% | -26%
CCCc1nn2c(=O)cc(COc3ccc(/C=C(\C#N)C(=O)Nc4ccccc4)cc3)nc2s1 | 7 | / | / | / | / | /
CCC(C)S(=O)(=O)c1oc(-c2cccs2)nc1S(=O)(=O)c1ccccc1 (stereo not given) | -102* | / | / | / | / | /
CC(C)C(C)NC(=O)COC(=O)c1cccc(C(=O)OCC(=O)NC(C)C(C)C)n1 (stereo not given) | -10 | 5% | -5 | -3 | 6% | 14%
COCCCNC(=O)Cn1nc(-c2cccc(OC)c2)ccc1=O | 22 | 8% | -12 | 1 | 10µM* | 16%
Cc1ccc(C2=NNC(C(O)C(O)C(O)C(C)O)S2)cc1 (stereo not given) | 11 | / | 107* | 32* | 91% | 7%
CCOC(=O)c1sc2ccccc2c1S(=O)(=O)N1CCN(c2cccc(C)c2)C(C)C1 (stereo not given) | -24 | / | / | / | / | /
O=C(/C=C/Nc1cccc(F)c1)c1ccco1 | 96 | / | 76* | 35* | ? | -1%
C1CCC(CNc2c3c(nc4nnnn24)CCCC3)CC1 | -33 | ? | 1 | -4 | 13µM* | 12%
Cc1ccc(NC(=O)NC(=O)CN2CCC(C(N)=O)CC2)c(C)c1 | 10 | 122% | / | / | 282% | 1%
COc1cc(OC)c2c(-c3cccc(/C=C/c4ccc(F)cc4)c3)cc(=O)oc2c1 | 88 | / | + | 50* | / | -8%

Screening results: PubChem, National Center for Advancing Translational Sciences (NCATS)
